This passage reports inhibition results from ChEMBL document CHEMBL1961873, “Compounds: GSK PKIS; Assays: Nanosyn kinase panel” (2012).

Assay [1] has as its target T1, Serine/threonine-protein kinase TBK1 (Homo sapiens) (UniProt Q9UHD2).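 Further: values are mean inhibition of TBK1, screened as part of the GSK published kinase inhibitor set.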
T1 sequence (whole entry): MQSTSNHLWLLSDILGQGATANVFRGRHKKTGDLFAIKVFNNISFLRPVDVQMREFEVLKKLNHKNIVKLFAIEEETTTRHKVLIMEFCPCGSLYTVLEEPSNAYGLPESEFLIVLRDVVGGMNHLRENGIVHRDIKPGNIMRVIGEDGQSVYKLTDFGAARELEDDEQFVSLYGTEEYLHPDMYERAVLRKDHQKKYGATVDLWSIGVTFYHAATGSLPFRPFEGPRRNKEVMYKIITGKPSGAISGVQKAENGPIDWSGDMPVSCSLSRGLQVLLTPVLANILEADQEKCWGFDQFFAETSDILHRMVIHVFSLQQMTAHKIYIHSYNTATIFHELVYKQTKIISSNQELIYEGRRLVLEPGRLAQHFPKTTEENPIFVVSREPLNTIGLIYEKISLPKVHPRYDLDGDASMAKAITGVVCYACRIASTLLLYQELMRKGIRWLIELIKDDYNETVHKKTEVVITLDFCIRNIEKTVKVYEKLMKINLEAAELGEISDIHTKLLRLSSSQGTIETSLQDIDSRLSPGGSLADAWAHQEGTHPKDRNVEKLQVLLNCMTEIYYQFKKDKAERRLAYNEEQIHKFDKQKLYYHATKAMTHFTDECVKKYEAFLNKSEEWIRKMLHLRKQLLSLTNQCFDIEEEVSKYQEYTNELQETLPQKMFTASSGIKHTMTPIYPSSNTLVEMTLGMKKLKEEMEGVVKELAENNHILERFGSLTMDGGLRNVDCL
To be noted: at 1 µM.

For assay [2], the target named is T2, Testis-specific serine/threonine-protein kinase 1 (Homo sapiens) (UniProt Q9BXA7).
T2 sequence (whole entry): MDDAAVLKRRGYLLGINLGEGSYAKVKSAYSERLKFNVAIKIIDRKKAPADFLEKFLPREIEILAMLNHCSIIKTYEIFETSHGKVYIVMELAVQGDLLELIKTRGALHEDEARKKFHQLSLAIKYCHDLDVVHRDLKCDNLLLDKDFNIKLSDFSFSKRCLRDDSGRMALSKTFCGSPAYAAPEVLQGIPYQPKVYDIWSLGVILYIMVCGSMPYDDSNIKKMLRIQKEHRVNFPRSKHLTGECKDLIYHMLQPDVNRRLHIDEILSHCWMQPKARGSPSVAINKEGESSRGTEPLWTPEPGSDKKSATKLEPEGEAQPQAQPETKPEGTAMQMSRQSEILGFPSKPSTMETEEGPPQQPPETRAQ
To be noted: at 0.1 µM.

The target of assay [3] is T2, Testis-specific serine/threonine-protein kinase 1 (Homo sapiens). To be noted: at 1 µM.
In assay [4] the target is T3, Testis-specific serine/threonine-protein kinase 2 (Homo sapiens) (UniProt Q96PF2).
T3 sequence (whole entry): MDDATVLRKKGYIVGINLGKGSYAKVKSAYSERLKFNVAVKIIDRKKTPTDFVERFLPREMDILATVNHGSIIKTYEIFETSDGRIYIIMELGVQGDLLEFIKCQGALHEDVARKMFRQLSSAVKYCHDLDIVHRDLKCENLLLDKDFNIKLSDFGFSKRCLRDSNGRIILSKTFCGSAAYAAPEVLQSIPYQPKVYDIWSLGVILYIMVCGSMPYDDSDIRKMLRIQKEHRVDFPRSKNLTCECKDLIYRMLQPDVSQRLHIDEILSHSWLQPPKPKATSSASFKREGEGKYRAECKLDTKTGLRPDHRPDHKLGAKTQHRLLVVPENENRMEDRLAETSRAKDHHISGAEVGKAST
To be noted: at 0.1 µM.

The target of assay [5] is T3, Testis-specific serine/threonine-protein kinase 2 (Homo sapiens). To be noted: at 1 µM.
Assay [6] has as its target Casein kinase I isoform alpha (Homo sapiens) (UniProt P48729). To be noted: at 0.1 µM.
Assay [7] has the same target. To be noted: at 1 µM.
The target of assay [8] is Casein kinase I isoform gamma-1 (Homo sapiens) (UniProt Q9HCP0). To be noted: at 0.1 µM.
The target is the same in assay [9]. To be noted: at 1 µM.
Assay [10] deals with Casein kinase I isoform gamma-2 (Homo sapiens) (UniProt P78368). To be noted: at 0.1 µM.

Molecules are shown by their SMILES.

Casein kinase I isoform gamma-2 (Homo sapiens), sequence (P78368 whole entry, looked up, canonical isoform): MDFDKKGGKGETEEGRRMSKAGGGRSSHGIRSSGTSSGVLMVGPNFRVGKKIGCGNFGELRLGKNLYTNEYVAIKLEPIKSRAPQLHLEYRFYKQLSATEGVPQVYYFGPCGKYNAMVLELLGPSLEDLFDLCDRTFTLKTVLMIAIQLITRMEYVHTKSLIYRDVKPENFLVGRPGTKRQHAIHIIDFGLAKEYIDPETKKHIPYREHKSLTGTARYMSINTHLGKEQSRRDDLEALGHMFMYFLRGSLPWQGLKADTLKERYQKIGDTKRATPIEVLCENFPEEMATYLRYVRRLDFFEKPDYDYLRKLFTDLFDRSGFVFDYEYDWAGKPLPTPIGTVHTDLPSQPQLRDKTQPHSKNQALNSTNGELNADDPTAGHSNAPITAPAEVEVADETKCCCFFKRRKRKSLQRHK
Casein kinase I isoform alpha (Homo sapiens), sequence (P48729 2-337 limits assumed): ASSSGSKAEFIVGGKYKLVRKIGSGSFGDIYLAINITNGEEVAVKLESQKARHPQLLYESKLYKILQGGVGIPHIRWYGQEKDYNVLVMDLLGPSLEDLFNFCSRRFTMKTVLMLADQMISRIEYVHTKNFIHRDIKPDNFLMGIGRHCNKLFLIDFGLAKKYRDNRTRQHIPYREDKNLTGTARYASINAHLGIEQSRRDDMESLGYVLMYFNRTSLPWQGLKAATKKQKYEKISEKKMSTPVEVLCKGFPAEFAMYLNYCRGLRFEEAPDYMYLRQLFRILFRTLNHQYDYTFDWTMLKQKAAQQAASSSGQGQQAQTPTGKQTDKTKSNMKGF
Casein kinase I isoform gamma-1 (Homo sapiens), sequence (Q9HCP0 whole entry, looked up, canonical isoform): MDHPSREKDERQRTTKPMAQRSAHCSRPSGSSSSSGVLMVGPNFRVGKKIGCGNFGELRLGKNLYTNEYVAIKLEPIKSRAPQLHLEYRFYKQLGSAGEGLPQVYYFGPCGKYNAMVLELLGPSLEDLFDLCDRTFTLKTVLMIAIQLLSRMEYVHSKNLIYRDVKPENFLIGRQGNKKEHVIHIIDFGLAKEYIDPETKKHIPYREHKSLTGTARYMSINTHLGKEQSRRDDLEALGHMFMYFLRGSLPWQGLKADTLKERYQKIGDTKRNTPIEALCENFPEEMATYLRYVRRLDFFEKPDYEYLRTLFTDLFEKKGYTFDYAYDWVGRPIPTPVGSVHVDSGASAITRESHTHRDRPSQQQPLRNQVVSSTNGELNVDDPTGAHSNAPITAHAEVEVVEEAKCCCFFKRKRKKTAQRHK

Regarding `O=C1Nc2ccccc2/C1=C1\CCc2cc(O)ccc21`, the inhibition (usually the drop in the measured response relative to a control, in per cent) in assay [1] is 13%; in assay [2], 3.88%; in assay [3] it was 6.96%; in [4], 1.83%; in [5], 2.14%; in assay [6], 4.95%. In addition, the inhibition worked out at 9.64% in assay [7], 5% in assay [8], 6.41% in assay [9] and 3.27% in assay [10].
Take `FC(F)(F)CNc1nccc(-c2cnn3ncccc23)n1`: the inhibition in assay [1] is 0.21%; in assay [2], 3.33%; in [3], 2.64%; in assay [4], -0.54%; in assay [5], -0.28%; in [6] it was 3.2%. The inhibition worked out at 23.5% in assay [7], 2.54% in assay [8], 6.11% in assay [9] and 3.35% in [10].
With `O=C(O[C@H]1CN[C@H](C#Cc2cc3ncnc(Nc4ccc5c(ccn5Cc5cc(F)ccc5F)c4)c3s2)C1)N1CCOCC1`, the inhibition in [1] was 2.11%; in assay [2], 3.63%; in assay [3], 4.15%; in [4] it was 2.52%; in [5], 1.57%; in [6], 2.93%. For the same compound, the inhibition in [7] came to 5.4%; in [8] it was 4.17%; in assay [9], 5.41%; in assay [10], 3.09%.
Turning to `COc1cc(N2CCN(C(C)C)CC2)ccc1Nc1nc(Nc2cccc3ncccc23)c2cc[nH]c2n1`, the inhibition in [1] is 0.59%; in [2], 5.22%; in [3] it was 31.2%; in [4], 0.31%; in assay [5] it was 11.3%; in assay [6] it was -0.03%. The inhibition in assay [7] is 2.43%; in assay [8], -1.03%; in assay [9], -0.55%; in assay [10], -1.25%.
For `Cn1c(-c2nonc2N)nc2cnccc21`, the inhibition in assay [1] stood at 7.42%; in assay [2], 3.15%; in [3], 3.81%; in assay [4] it was 2.01%; in assay [5] it was 0.12%; in assay [6], 3.34%. The inhibition in assay [7] worked out at 6.21%; in assay [8] it was 2.61%; in [9], 2.68%; in assay [10], 2.2%.
In the case of `COC(=O)Nc1nc2cc(Oc3ccc(NC(=O)Nc4ccccc4)cc3)ccc2[nH]1`, the inhibition in assay [1] is 2.25%; in assay [2], 3.86%; in assay [3], 4.03%; in [4] it was 2.21%; in assay [5], 4.11%; in [6] it was 0.93%. Moreover, the inhibition in [7] came out at 2.7%; in assay [8], 2.12%; in assay [9] it was 2.12%; in assay [10], 2.17%.
With `Cc1c2ccc(N(C)c3ccnc(Nc4cccc(S(N)(=O)=O)c4)n3)cc2nn1C`, the inhibition in assay [1] was 8.43%; in assay [2] it was 3.59%; in assay [3], 3.32%; in assay [4], 1.26%; in assay [5], 1.14%; in assay [6] it was 3.21%. For the same compound, the inhibition in assay [7] was 4.51%; in assay [8] it was 1.31%; in assay [9] it was 1.52%; in assay [10], -0.37%.
Consider `CS(=O)(=O)Nc1ccc(-c2cc(-c3ccccc3)cc(C(N)=O)c2N)cc1`, for which the inhibition in assay [1] worked out at 2.08%; in [2], 2.3%; in assay [3], 2.85%; in [4], 0.46%; in assay [5], 1.61%; in assay [6], 0.02%. Besides, the inhibition came out at 2.47% in assay [7], 0.73% in assay [8], 0.84% in assay [9] and 0.2% in assay [10].
In the case of `CCOc1ccc2c(-c3ccnc(Nc4cc(OC)cc(C(F)(F)F)c4)n3)cnn2n1`, the inhibition is 37% in assay [1]; 0.8% in [2]; 0.89% in assay [3]; 0.22% in [4]; -0.73% in [5]; 2.19% in assay [6]. Also, the inhibition is 3.91% in assay [7], -0.62% in assay [8], 1.33% in [9] and -0.22% in [10].
For `CNC(=O)c1ncccc1Nc1nc(Nc2cc3c(cc2OC)CCCN3C(=O)CN(C)C)nc2[nH]ccc12`, the inhibition is 26.1% in [1]; 85.5% in assay [2]; 93.9% in assay [3]; 31% in assay [4]; 73.2% in [5]; 1.15% in [6]. Further, the inhibition in assay [7] is 6.71%; in assay [8], 4.96%; in [9] it was 8.09%; in assay [10] it was 2.28%.
On to `COc1cc(N2CCN(C(C)C)CC2)ccc1Nc1nc(Nc2cccc(F)c2C(=O)O)c2cc[nH]c2n1`, for which the inhibition in assay [1] came out at 6.19%; in assay [2], 21.1%; in assay [3], 70.9%; in assay [4], 9.88%; in assay [5], 49.2%; in assay [6], 6.82%. Moreover, the inhibition in [7] is 7.9%; in [8], 3.56%; in assay [9] it was 5.73%; in [10], 2.68%.
As for `COc1cc(Nc2ncc(-c3ccccc3)o2)cc(OC)c1`, the inhibition was determined as 4.2% in [1]; 4.25% in [2]; 4.53% in assay [3]; 2.32% in assay [4]; 2.49% in assay [5]; 4.52% in [6]. Also, the inhibition in assay [7] is 3.47%; in [8], 4.39%; in [9] it was 4.78%; in assay [10], 4.11%.
Take `COC(=O)Nc1nc2ccc(Oc3ccc(NC(=O)Nc4cc(C(F)(F)F)ccc4F)cc3)cc2s1`: the inhibition in [1] is -0.01%; in [2], 0.44%; in assay [3] it was 1.02%; in [4], -1.47%; in assay [5] it was 0.19%; in [6] it was -1.12%. In addition, the inhibition was 3.01% in assay [7], -0.2% in assay [8], -0.02% in assay [9] and -0.36% in assay [10].
For the compound `CN1CCC(n2cnc(-c3ccc(F)cc3)c2-c2ccnc(NCCO)n2)CC1`, the inhibition was found to be 7.57% in assay [1]; 4.44% in assay [2]; 6.56% in assay [3]; 3.07% in [4]; 4.33% in [5]; 37% in assay [6]. Further, the inhibition was found to be 73.4% in assay [7], 4.15% in [8], 8.74% in [9] and 2.94% in assay [10].
For `CCS(=O)(=O)c1ccc(OC)c(Nc2ncc(-c3cccc(C(C)=O)c3)o2)c1`, the inhibition was 5.54% in assay [1]; 2.02% in [2]; 5.38% in assay [3]; 3.72% in assay [4]; 1.57% in assay [5]; 0.47% in assay [6]. In addition, the inhibition was determined as 2.36% in [7], 2.26% in assay [8], 2.79% in [9] and 2.75% in [10].
For `COc1ccc(Nc2ncc(-c3ccccc3)o2)cc1OC`, the inhibition in [1] worked out at 10.7%; in [2] it was 0.54%; in assay [3], 1.75%; in assay [4], 0.12%; in assay [5], 0.02%; in assay [6], 3.39%. The inhibition stood at 6.61% in [7], 0.83% in [8], 3.24% in assay [9] and 0.28% in assay [10].
